# Bioassay records: PubChem, National Center for Advancing Translational Sciences (NCATS)
# HTT ATP protect: cytoprotection in Huntington HTT-Q103 PC12 cell model | AID 1471 | PC12 HTT-Q103 induced, cytoprotection, ATP luminescence, 40 h | 230,000 tested, 0.14% active | Potency, µM (series often up to 56.4 µM), for inactives: cytoprotection (ATP increase), usual class: activators; active means well fitted curve in the direction sought with a large enough effect; inconclusive means small, poorly fitted or top-dose-only effect, or another doubt; inactive means no such curve, though single readings can be large; an effect the other way counts as inactive or inconclusive; further: potency means the concentration at half of the fitted maximal effect; % of control where 0% means no effect; nearly all actives have a fitted effect of over 45% in size
#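 PC12 cells with ecdysone-inducible HTT exon 1 Q103-GFP, induced with 100 nM tebufenozide and co-treated with library compounds in a dose series (1536-well, 1500 cells/well). Cytoprotection read as ATP content by ATPlite luminescence.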
# RGS12 GoLoco inh: blocks human Gai1 binding to RGS12 GoLoco peptide, red readout; Potency, µM (series often up to 61.6 µM), inactives show top-dose activity, negative = inhibition, most hits filed as inhibitors; Gai1:RGS12 GoLoco peptide FP, rhodamine, 10 min; AID 880; 230,000 tested, 0.44% active; P63096; active means well fitted inhibition curve with a large enough effect, not every such curve was filed as active; inactive means no such curve, though single readings can be large or run the other way; further: potency means the concentration at half of the fitted maximal effect; on the % scale 0 is the no-effect control and ±100 the full control effect; nearly all actives have a fitted effect of over 30% in size
# PNC assembly inh: perinucleolar compartment assembly inhibition | PC3M PTB-GFP, PNC prevalence imaging, 16 h; active compounds read low | activity change (PNC), negative = inhibition, % at 10 µM | 140,000 tested, 3.1% active | AID 2417;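 active means readout at or below -70, meaning at least 70% loss of cells showing the perinucleolar compartment, a nuclear body marking cancer cells; inconclusive means readout between -30 and a set limit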;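 further: plate controls were DMSO wells for no effect and camptothecin positive control wells for full effect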
#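 Read-out is percentage of cells bearing a perinucleolar compartment, from automated 20x imaging of fixed, Hoechst-stained PC3M PTB-GFP cells. Cells were seeded 4 h, then exposed 16 h to compound (23 nl of library stock) in duplicate plates.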
# HPGD block: blocks human HPGD enzyme activity; P15428; purified HPGD, NADH fluorescence kinetic, PGE2 substrate; Potency, µM, for the others: at the top dose activity change, negative = inhibition, most hits filed as inhibitors; 150,000 tested, 4.3% active; AID 894; further: potency means the concentration at half of the fitted maximal effect; on the % scale 0 is the no-effect control and ±100 the full control effect
# Target sequence (P15428 whole entry, looked up): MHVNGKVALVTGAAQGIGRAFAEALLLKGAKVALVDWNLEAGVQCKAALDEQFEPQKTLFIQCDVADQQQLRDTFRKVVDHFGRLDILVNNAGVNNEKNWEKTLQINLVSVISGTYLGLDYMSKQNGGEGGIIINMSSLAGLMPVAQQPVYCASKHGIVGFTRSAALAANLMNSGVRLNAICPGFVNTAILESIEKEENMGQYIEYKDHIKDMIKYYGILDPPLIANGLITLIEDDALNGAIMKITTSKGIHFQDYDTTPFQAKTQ
#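 NADH formation kinetics: reaction with 30 uM PGE2 and 1 mM NAD+ (final), 20 nM enzyme, Tris-HCl pH 8 with Tween 20, after 15 min compound preincubation at room temperature. Fluorescence change, last versus first of five reads.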
# HttQ103 aggreg: mutant huntingtin aggregation inhibition; Potency, µM (titrated, usually from 46.1 µM), for the others: top-dose activity change, negative = inhibition, actives largely listed as inhibitors; AID 1688; PC12 HttQ103-GFP aggregates, Acumen cytometry, 40 h; 220,000 tested, 1.1% active; active means well fitted curve in the direction sought with a large enough effect; inconclusive means small, poorly fitted or top-dose-only effect, or another doubt; inactive means no such curve, though single readings can be large; an effect the other way counts as inactive or inconclusive; further: potency means the concentration at half of the fitted maximal effect; on the % scale 0 is the no-effect control and ±100 the full control effect; nearly all actives have a fitted effect of over 60% in size
#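 Using laser scanning cytometry, GFP-positive aggregates were counted after lysis of PC12 cells induced with 100 nM tebufenozide to express HTT exon 1 Q103–GFP. Compounds were tested in titration.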
# ALDH1A1 inh: ALDH1A1 (human) enzyme inhibition; P00352; Purified ALDH1A1, NADH fluorescence, propionaldehyde substrate; Potency, µM (top dose mostly 75.3 µM), for the others: at the highest dose activity, negative = inhibition, actives largely listed as inhibitors; 220,000 tested, 7.3% active; AID 1030;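 further: potency means the concentration at half of the fitted maximal effect; plate controls were no enzyme wells and a reference inhibitor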
# An asterisk follows results filed as active; ? = inconclusive; . = no result shown; [ ] = dose if it differs, or a comment. An excerpt weighted towards active compounds, which were near 11% of everything screened. Unless noted, the call rests on the fitted dose curve; in most records, active means well fitted inhibition curve with a large enough effect (not every such curve was filed as active); inconclusive means small, poorly fitted or top-dose-only effect, or another doubt; inactive means no such curve, though single readings can be large or run the other way.
SMILES,HTT ATP protect,RGS12 GoLoco inh,PNC assembly inh,HPGD block,HttQ103 aggreg,ALDH1A1 inh
Cc1nn(C)cc1CNC(=O)c1cccc(Br)c1,-14%[10 µM],3%,13,-5%,17%,13%
Nc1nnc(CCOc2ccccc2Cl)s1,-92%[10 µM],1%,50,-11%,?,4%
CC[C@](C)(CN(C)C)OC(=O)c1ccccc1,-5%[40.3 µM],4%[21.6 µM],.,-1%,1%[20.6 µM],9%[20.9 µM]
COc1ccccc1N(O)C1CC(=O)N(c2ccc(Br)cc2)C1=O (stereo not drawn),12%[10 µM],3%,?,28µM*,14%,18µM*
N#Cc1ccc(CN2CC3(CCN(C(=O)c4ccncc4)CC3)C2)cc1,4%,4%,.,-3%,.,5%
c1ccc(Sc2ncnc3c2oc2ccccc23)cc1,-13%,8%,73,32µM*,-24%,?
CCOC(=O)/C=C1\NC(C)(C)Cc2cc(OC)c(OC)cc21,-16%,11%,33,-5%,-4%,-4%
CCCCCCn1c(C(C)NC(=O)c2ccco2)nc2ccccc21 (stereo not drawn),-14%[0.074 µM],4%,17,-7%,7%,5µM*
Oc1c(N=NC(=S)Nc2ccccc2F)c2ccccc2n1Cc1ccccc1,-14%,3%,.,.,?,20µM*
O=C(NCCc1ccc(Cl)cc1)C1CCC(=O)N1Cc1ccc(F)cc1 (stereo not drawn),-2%,2%,?,1%,-21%,2%
COc1ccc(CCNC(=O)c2cn3ccc(C)cc3n2)cc1OC,-43%,7%,.,.,13%,1%
CCN1/C(=C2/SC(=S)NC2=O)Sc2ccccc21,.,-12%,.,.,5%,?
CCC(CC)c1nnc(NC(=O)Cc2ccccc2[N+](=O)[O-])s1,-46%,1%,.,.,8%[9.22 µM],20µM*
CC1CN=C(N(C(=O)Nc2ccccc2)c2ccc(S(=O)(=O)N3CCOCC3)cc2)S1 (stereo not drawn),1%[1.9 µM],-4%,27,20µM*,-30%,11%
Cc1ccc(-c2nc3ccc(NS(=O)(=O)c4ccccc4)cc3[nH]2)o1,-39%,6%,52,40%,-29%,8.9µM*
CN(C)CCN1C(=O)c2ccccc2N(C)c2ccccc21,1%,-18%,.,.,1%,-1%
CCOC(=O)/C=C1/N(C)c2ccccc2C1(C)C,-8%[10 µM],11%,.,.,-8%[9.22 µM],.
O=c1c2c3c(sc2n(CCN2CCCCC2)c(=O)n1Cc1ccco1)CCCCC3,-7%,12%,-2,-16%,-27%,5.6µM*
COC(=O)c1ccc2c(=O)[nH]c(CN3c4ccccc4CC3C)nc2c1 (stereo not drawn),-21%,11%,-4,-13%,17%,11µM*
Cc1csc(=NC(=O)c2ccccc2)n1Cc1ccco1,-4%[10 µM],4%,31,-16%,12%,3%
O=C(/C(=C/O)N=Nc1ccccc1)c1ccncc1,?,18%,4,-23%,0%,1.3µM*
CN(c1ccc(C(=O)NCc2cccnc2)cc1)S(C)(=O)=O,19%[0.074 µM],3%,-100*,-8%,10%,11%
Cc1nc2c(c3c1[nH]c1ccccc13)C(=O)CC(C)(C)C2,-20%,20%,-2,?,-5%,?
c1ccc(COc2ccccc2CNC23CC4CC(CC(C4)C2)C3)cc1,-19%[10 µM],-7%,.,.,6%,-13%
CC(C)Sc1nc2c(c(=O)n(C)c(=O)n2C)n1Cc1ccc(Cl)cc1,-28%,3%,-10,-9%,-32%,8.9µM*
C=C1c2cccc(C(F)(F)F)c2O[C@H](C(=O)OCC)C1OC (mixture of isomers),-3%,0%[88.7 µM],.,-9%,.,3%
O=C(CNC1CCCCCC1)c1cccs1,-4%[10 µM],-2%,-16,?,-6%,6µM*
COc1cc(/C=C/c2nnc3c4ccccc4ncn23)cc(OC)c1OC,-14%[10 µM],.,48,.,7%,-1%
CNc1ccc(Br)cc(C(=O)/C=C/c2ccc(OC)cc2OC)c1=O,.,88%,?,14µM*,-26%,?
CC(NC(=O)CSc1ccccc1C(=O)O)C1CC2CCC1C2 (stereo not drawn),0%,-6%,.,.,-2%,?
